Results on 40 molecules are retold here after PubChem BioAssay (EPA / NIEHS).

The structures appear in SMILES notation. Inconclusive results are not listed. Active and inactive are the calls of the source. Rule for the calls: active = hit-call score of the fitted dose curve at least 0.9, where 1 is the maximum; inconclusive = response in the unintended direction; inactive = score below 0.9.

The nature of the assay: ATG_M_06_TRANS: Attagene TRANS-FACTORIAL HepG2 Assay for M06 Transcription Factor (Internal Marker) (AID 2282983). The settings on record: HepG2 Attagene TRANS M06 internal marker reporter. The protocol:
ATG_TRANS is a cell-based, multiplexed-readout assay that uses HepG2, a human liver cell line, with measurements taken at 24 hours after chemical dosing in a 24-well plate.ATG_M_06_TRANS is one of 30 assay component(s) measured or calculated from the ATG_TRANS assay. It is designed to make measurements of mRNA induction, a form of inducible reporter, as detected with fluorescence intensity signals by Reverse transcription polymerase chain reaction (RT-PCR) and Capillary electrophoresis technology.Data from the assay component ATG_M_06_TRANS was analyzed into 1 assay endpoint. This assay endpoint, ATG_M_06_TRANS, was analyzed in the positive analysis fitting direction relative to DMSO as the negative control and baseline of activity. Using a type of inducible reporter, measures of mRNA for gain-of-signal activity can be used to understand the background control at the transcription factor-level as they relate to the gene . Furthermore, this assay endpoint can be referred to as a secondary readout, because this assay has produced multiple assay endpoints where this one serves a background control function. To generalize the intended target to other relatable targets, this assay endpoint is annotated to the background measurement intended target family, where the subfamily is internal marker.
Human liver HepG2 cells are transiently transfected with multiple reporter transcription units (MRTUs) in 6-well plates using FuGene 6 reagent (Roche; 3 ml FuGene/1 mg DNA). The MRTU constructs are regulated by a cis-regulating element (promoter). […] A major difference between the CIS and TRANS system is that in CIS activities of endogenous TFs are measured, whereas the TRANS assay evaluates changes in activities of exogenous, chimeric NR-Gal4 proteins. […] At the end of 24 hour incubation, total RNA was isolated using TriZol reagent (Invitrogen). The isolated RNA is then reverse-transcribed using oligo(dT) primer and Mo-MLV reverse transcriptase (Invitrogen) with DNAse I (Ambion) treatment for 30 min. The one-tenth of the produced cDNA was amplified by PCR using Taq DNA polymerase (Invitrogen) and two reporter sequence-specific primers. The PCR products were fluorescently labeled by primer extension with 6-arboxyfluorescein (6-FAM) 5'-labeled reporter sequence-specific primer (2 min at 95 C, 20 s at 68 C and 10 min at 72 C) and these products were digested with 5U of HpaI (New England Biolabs) for 2h at 37 C. The fragments were purified using Qiaquick PCR columns (Qiagen), analyzed on an ABI 3130xL genetic analyzer (Applied Biosystems) with peak positions identified by using a set of X-rhodamine (ROX)-labeled MapMarker1000 molecular weight standards (BioVentures). The raw capillary electrophoresis data was processed using Attagraph software (Attagene).
Turning to `Brc1ccc(Oc2c(Br)cc(Br)cc2Br)c(Br)c1`, the outcome was inactive.

Regarding `O=c1nc(O)n(Cl)c(=O)n1Cl`, the outcome was inactive.

In the case of `Cc1cc(Cl)ccc1OCCCC(=O)O`, the molecule was classed as inactive.

Take `CCOP(=S)(OCC)O/N=C(\C#N)c1ccccc1`: the molecule was classed as inactive.

Turning to `CCOC(=O)CC(=O)CCl`, the molecule was called inactive.

As for `CCCCOC(C)=O`, the molecule was called inactive.

Take `C#CCO`: the molecule was classed as inactive.

On to `O=C(NC(=O)c1c(F)cccc1F)Nc1ccc(Cl)cc1`, for which the call was inactive.

Take `O=S(=O)(C(Cl)(Cl)Cl)C(Cl)(Cl)Cl`: the outcome was inactive.

In the case of `O=C(O)COc1cc(Cl)c(Cl)cc1Cl`, the outcome was inactive.

As for `c1ccc2c(c1)Oc1ccccc1O2`, the result was inactive.

Take `Brc1c(Br)c(Br)c(Oc2c(Br)c(Br)c(Br)c(Br)c2Br)c(Br)c1Br`: the outcome was inactive.

Consider `CC(C)(C1CCC(O)CC1)C1CCC(O)CC1` (stereo not given), for which the outcome was inactive.

Turning to `CN(C1CCCCC1)C1CCCCC1`, the result was inactive.

For `CC(C)CP(=S)(S)CC(C)C`, the call was inactive.

Regarding `Nc1ccc(N)cc1`, the outcome was inactive.

As for `Nc1ccc(-c2ccccc2)cc1`, the molecule was classed as inactive.

In the case of `Fc1cccc(Cl)c1CCl`, the call was inactive.

As for `Cc1cc(Cl)ccc1N`, the molecule was classed as inactive.

Take `O=[N+]([O-])c1ccc(Nc2ccccc2)cc1`: the result was inactive.

For the molecule `CC(C=O)Cc1ccc2c(c1)OCO2` (stereo not given), the outcome was inactive.

Regarding `CC1CC(=O)O1` (stereo not given), the molecule was classed as inactive.

Take `O=C(Cc1ccccc1)OCCc1ccccc1`: the call was inactive.

For `c1cc[c]([Sb]([c]2ccccc2)[c]2ccccc2)cc1`, the result was inactive.

For `O=c1[nH]c(=O)n(Cl)c(=O)n1Cl`, the molecule was classed as inactive.

`Oc1ccc(Cc2ccc(O)cc2)cc1`: the outcome was inactive.

For the molecule `O=c1oc2ccccc2c(O)c1C(CC(O)c1ccc(-c2ccc(Br)cc2)cc1)c1ccccc1` (stereo not given), the molecule was called inactive.

On to `O=C(Nc1ccc(Br)cc1)c1cc(Br)cc(Br)c1O`, for which the molecule was classed as inactive.

As for `Cc1cc(C(C)(C)c2ccc(O)c(C)c2)ccc1O`, the result was inactive.

`CC(=O)CN(CC(C)=O)N=O`: the molecule was called inactive.

Regarding `Clc1cccc(Cl)c1Cl`, the molecule was called inactive.

In the case of `O=[N+]([O-])c1ccccc1O`, the result was inactive.

As to `CCCCCCCCCCCCBr`, the molecule was called inactive.

Take `CC1(C)[C@H](C(=O)O[C@H](C#N)c2cccc(Oc3ccccc3)c2)[C@@H]1/C=C(\Cl)C(F)(F)F`: the call was inactive.

`Cc1cc(Cl)ccc1OC(C)C(=O)O` (stereo not given): the molecule was called inactive.

On to `Nc1ccc(Br)cc1`, for which the molecule was called inactive.

Take `O=C(O)C1(c2ccc3c(c2)OC[C@H](Cc2ccc(-c4ccccc4)cc2)[C@H]3O)CCCC1`: the result was inactive.

`COc1ccc([N+](=O)[O-])cc1O`: the molecule was classed as inactive.

Turning to `CCOC(=O)OC1=C(c2cc(C)ccc2C)C(=O)NC12CCC(OC)CC2` (stereo not given), the call was inactive.

Regarding `OCCN(CCO)CCO`, the molecule was classed as inactive.
